The list is not random: actives were taken first. Their share in the collection is about 13%.
Pf growth 48h = inhibits P. falciparum growth in the first generation, 48 h. P. falciparum luciferase growth in erythrocytes, 48 h. Potency, µM (titrated, usually from 28.7 µM), for the others: at the top dose activity change, negative = inhibition, hits mostly inhibitors. hit rate 5.9% among 310,000; also: potency is read from the fitted curve at half-maximal effect
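Read-out is firefly luciferase luminescence from an integrated reporter in P. falciparum, so falling signal marks reduced parasite growth. Infected erythrocytes were at 2% hematocrit and 0.1% parasitemia (final) in Albumax-supplemented RPMI 1640.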
HCMV inh = human cytomegalovirus inhibition; HFF cells, HCMV-luciferase reporter, 72 h; hits give low values; activity change, negative = inhibition, % at 57.5 µM; hit rate 4.5% among 410,000; in the data active = activity change below about -60%; inconclusive = no clear call, values can overlap the other calls; inactive = above about -39%
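Inhibition of viral replication was scored as loss of reporter luminescence in HFFs infected with HCMV-luciferase (MOI 1 PFU/cell) for 72 h; compounds tested at 2 doses, normalized to buffer and Salinomycin controls.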
Pf growth 96h = inhibits malaria parasite growth, 96 h. P. falciparum luciferase reporter growth, 96 h. Potency, µM (series often up to 28.7 µM), for inactives: top-dose activity change, negative = inhibition, hits mostly inhibitors. hit rate 6.9% among 320,000; also: potency is read from the fitted curve at half-maximal effect
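Erythrocytes infected with luciferase-expressing P. falciparum were dispensed at 2% hematocrit and 0.05% parasitemia (final), then incubated with compounds 96 hours at 37 C in 5% CO2. Luminescence after detection reagent addition reported growth.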
HCV inh = blocks hepatitis C virus; Huh7.5.1 HCVcc-Cre infection, luciferase reporter, 44 h; Potency, µM (highest dose often 41.8 µM), for inactives: at the top dose activity change, negative = inhibition, usual class: inhibitors; hit rate 3.4% among 340,000; AID 651820; also: potency is read from the fitted curve at half-maximal effect
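Whole-lifecycle infectious HCVcc-Cre system; cells 1,000/well, compound then virus (~0.5 moi) added 4 h after plating, 44 h culture. Luciferase read 15 sec following 15 min substrate incubation, room temp.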
* hit, by the source's call; ? = inconclusive; . = not tested or not shown. Unless noted, calls follow the shape of the dose curve; as a rule, active = well fitted inhibition curve with a large enough effect; inconclusive = small, poorly fitted or top-dose-only effect, or another doubt; inactive = no such curve, though single readings can be large or run the other way. % is scaled to controls: 0 for no effect and ±100 for the full control effect.

SMILES	Pf growth 48h	HCMV inh	Pf growth 96h	HCV inh
COc1cc(NC(=S)NCC2CCCO2)c(OC)cc1Cl (centres undefined)	-11%	?	8.3µM*	?
COc1ccc(-c2c(C)oc3c(CN4CCCCC4C)c(O)ccc3c2=O)cc1OC (centres undefined)	?	-11	12µM*	-16%
CCCCC1(CC(=O)OC)C(=O)N(c2ccccc2)N(c2ccccc2)C1=O	?	?	42%	-3%
CCOC(=O)c1cc(-c2csc(N/N=C/c3ccccc3Cl)n2)on1	?	-10	2.6µM*	?
CC(C)c1ccccc1OCC(=O)N1CCCCCCC1	21%	1	4.1µM*	3%
CCc1ccc(-n2cc(-c3ccc(F)cc3)[n+]3c2SCCC3)cc1	1.5µM*	-87*	?	?
COc1ccc(N2CC(C)Cn3c2nc2c3c(=O)n(Cc3ccc(F)cc3)c(=O)n2C)c(OC)c1 (centres undefined)	?	-23	.	?

Bioassay records from PubChem BioAssay.
